# Compound activity (PubChem)
# Rows were chosen to be rich in hits. Some 6.7% of all compounds tested hit in one or more screens of this group.
# T cruzi growth-1: blocks T. cruzi growth in NIH3T3 culture; AID 624255; 5.9% of 77,000 active; inhibition, % at 8.34 µM; T. cruzi beta-gal in NIH3T3, GalScreen luminescence, 90 h;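 active = mean inhibition above about 93%, with at least 55% of replicates each passing it, limit read from the data, passing the limit was not always enough; inconclusive = only one of those two conditions holds; inactive = neither condition holds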
# C diff growth: blocks growth of Clostridium difficile; growth activity, negative = inhibition, % at 16 µg/mL (by protocol); 0.25% of 86,000 active; Clostridium difficile clinical isolate growth, OD600, 24 h; stronger effect = lower value; AID 1259249;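 active = mean growth activity at or below -80% and every replicate also at or below -80%; inconclusive = mean at or below -80% but some replicate above -80%; inactive = mean growth activity above -80%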;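 note: 0% = DMSO wells and -100% = levofloxacin 16 µg/mL wells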
# Pf Dd2 growth: inhibitors of Plasmodium falciparum Dd2 growth; P. falciparum Dd2 growth, SYBR Green, 72 h; stronger effect = lower value; activity change, % at 10 µM; 2.3% of 94,000 active; in the data active = activity change below about -80%; inconclusive = no clear call, values can overlap the other calls
# T cruzi growth-2: blocks T. cruzi growth in NIH3T3 host cells; shares compounds with T cruzi growth-1; T. cruzi beta-gal in NIH3T3, GalScreen luminescence, 90 h; inhibition, % at 8.35 µM; 72% of 5,600 active; AID 651739;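 active = mean replicate inhibition above about 95% and at least 55% of replicates individually reaching it, limit read from the data; inconclusive = only one of the two criteria is met; inactive = neither criterion is met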
# T cruzi growth-3: blocks T. cruzi growth in NIH3T3 host cells; shares compounds with T cruzi growth-1; T. cruzi beta-gal in NIH3T3, GalScreen luminescence, 90 h; inhibition, % at 2.09 µM; 21% of 5,600 active; AID 651740;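 active = mean inhibition above about 95%, with at least 55% of replicates also reaching it, limit read from the data; inconclusive = meets just one of the two conditions; inactive = meets neither condition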;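 note: plate controls were neutral control median for no effect and positive control median for full effect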
# 3T3 cytotox: NIH/3T3 (mouse) viability loss | shares compounds with T cruzi growth-1 | NIH/3T3 viability, CellTiter-Glo ATP luminescence, 90 h | cytotoxicity (signal decrease), % at 8.35 µM | 14% of 5,600 active | AID 651742;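 active = mean signal decrease across replicates above about 35% based on untreated-well scatter, with enough replicates individually passing, limit read from the data; inconclusive = no rule stated though some were filed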;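 note: 0% = median of neutral control wells and 100% = median of positive control wells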
# 3T3 cytotox 2: cytotoxicity in mouse NIH/3T3 fibroblasts; shares compounds with T cruzi growth-1; NIH/3T3 viability, CellTiter-Glo ATP luminescence, 90 h; inhibition, % at 24.9 µM; 56% of 5,600 active; AID 651744;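 active = mean loss of cell viability signal at or above a set limit, and enough replicates individually reaching it; inconclusive = meets only the mean limit or only the replicate share; inactive = meets neither condition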;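 note: 0% = median of neutral control wells and 100% = median of positive control wells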
# * hit, by the source's call; ? = inconclusive; / = no result given; ! = repeats disagree.
SMILES,T cruzi growth-1,C diff growth,Pf Dd2 growth,T cruzi growth-2,T cruzi growth-3,3T3 cytotox,3T3 cytotox 2
CCC(=O)N1[C@@H]2Cn3c(ccc(-c4ccccc4)c3=O)[C@H]1[C@@H](C(=O)N(C)C)[C@@H]2CO,24,-2,0,/,/,/,/
CCNC(=O)C[C@@H]1CC[C@H]2[C@@H](COC[C@H](O)CN2C(=O)Nc2ccc(Cl)c(Cl)c2)O1,34,/,3,/,/,/,/
O=C(CN1CCOCC1)N[C@H]1CC[C@@H](CCNS(=O)(=O)c2ccccc2F)O[C@@H]1CO,-3,/,22,/,/,/,/
C[C@@H]1CN([C@H](C)CO)S(=O)(=O)c2ccc(C#CC3CC3)cc2O[C@H]1CN(C)Cc1ccccn1,110*,-8,-28,76,-3,102*,76*
C[C@@H]1CN([C@@H](C)CO)S(=O)(=O)c2ccc(-c3ccccc3)cc2O[C@@H]1CN(C)C(=O)c1ccc2c(c1)OCO2,/,-1,15,/,/,/,/
COc1ccc(CN(C)C[C@H]2OCCCC[C@H](C)Oc3ccc(NC(=O)Nc4ccc(OC)cc4)cc3C(=O)N([C@@H](C)CO)C[C@@H]2C)cc1,110*,/,30,112*,63,15,104*
O=C(C[C@H]1C[C@@H]2c3cc(NC(=O)NC4CCCC4)ccc3O[C@@H]2[C@@H](CO)O1)NCc1ccc(Oc2ccccc2)cc1,/,-3,-36,/,/,/,/
COc1ccc(S(=O)(=O)N(C)C[C@H]2OCCCC[C@H](C)Oc3ccc(NC(=O)C4CCCCC4)cc3C(=O)N([C@@H](C)CO)C[C@@H]2C)cc1,106*,7,?,105*,79,0,-26
Cc1noc(C)c1NC(=O)Nc1ccc2c(c1)C(=O)N([C@@H](C)CO)C[C@@H](C)[C@@H](CN(C)C(=O)Nc1ccccc1)OCCCC[C@@H](C)O2,-18,-9,-43,/,/,/,/
C[C@@H]1CN([C@@H](C)CO)C(=O)c2cc(NC(=O)NC3CCCCC3)ccc2O[C@@H]1CN(C)Cc1ccc(Cl)c(Cl)c1,?,5,20,97*,10,28,27
C[C@H](CO)N1C[C@H](C)[C@@H](CN(C)Cc2ccc(C(=O)Nc3ccccc3N)cc2)Oc2ccc(NS(=O)(=O)c3ccc(F)cc3)cc2CC1=O,60,-1,?,/,/,/,/
C[C@@H]1CN([C@H](C)CO)C(=O)c2cc(NC(=O)CCN3CCOCC3)ccc2O[C@@H]1CN(C)C(=O)Nc1ccc(F)cc1,-1,6,40,/,/,/,/
COc1ccccc1S(=O)(=O)N(C)C[C@H]1Oc2ncc(Br)cc2C(=O)N([C@@H](C)CO)C[C@H]1C,/,-5,43,/,/,/,/
COc1ccccc1-c1ccc2c(c1)O[C@@H](CN(C)S(=O)(=O)c1ccc(C)cc1)[C@H](C)CN([C@@H](C)CO)S2(=O)=O,126*,5,-84*,100*,71,24,46*
COc1ccc2c3c(n(C)c2c1)[C@H](CO)NCC31CN(CC2CC2)C1,/,4,9,/,/,/,/
CNC[C@@H]1Oc2ncc(C#CC3CCCC3)cc2C(=O)N([C@@H](C)CO)C[C@@H]1C,96,4,-31,/,/,/,/
C[C@H](CO)N1C[C@H](C)[C@@H](CN(C)C(=O)c2cccc(F)c2)Oc2ncc(/C=C/c3ccccc3)cc2C1=O,115,0,?,/,/,/,/
C[C@H]1CN([C@@H](C)CO)C(=O)c2cccc(NC(=O)Nc3ccccc3)c2O[C@H]1CN(C)C(=O)Nc1ccc(C(F)(F)F)cc1,27,8,-4,/,/,/,/
Cc1noc(C)c1NC(=O)Nc1ccc2c(c1)C(=O)N([C@H](C)CO)C[C@H](C)[C@H](CN(C)S(=O)(=O)c1ccc(Cl)cc1)OCCCC[C@H](C)O2,?,-24,-67,55,-43,-21,-30
CC=Cc1ccc2n(c1=O)C[C@@H]1[C@@H](CO)[C@H](C(=O)N3CCc4ccccc4C3)[C@H]2N1CC (mixture of isomers),-71,1,/,/,/,/,/
COc1ccc(NC(=O)N[C@@H]2CC[C@@H](CCNC(=O)CCN3CCCCC3)O[C@H]2CO)cc1,23,/,14,/,/,/,/
O=S(=O)(Cc1ccccc1)N1CCCCN2[C@@H](CO)[C@H](c3ccc(-c4cncnc4)cc3)[C@@H]2C1,85,-2,-18,/,/,/,/
C[C@@H]1CN([C@@H](C)CO)C(=O)c2cc(NC(=O)Cc3ccccc3)ccc2O[C@@H](C)CCCCO[C@H]1CN(C)Cc1ccncc1,70,1,-26,/,/,/,/
C[C@@H]1CN([C@@H](C)CO)C(=O)CCCn2cc(nn2)CO[C@H]1CN(C)C(=O)C1CC1,?,1,8,48,11,11,15
C[C@H](CO)N1C[C@H](C)[C@H](CN(C)C(=O)c2ccccc2F)Oc2cc(C#CCN(C)C)ccc2S1(=O)=O,75,-7,-28,/,/,/,/
SMILES,T cruzi growth-1,C diff growth,Pf Dd2 growth,T cruzi growth-2,T cruzi growth-3,3T3 cytotox,3T3 cytotox 2
O=C(C1CCC1)N1CC(=O)N2[C@H](CO)[C@H](c3ccc(C#CCc4ccccc4)cc3)[C@H]2C1,/,-15,-13,/,/,/,/
COc1ccccc1-c1ccc2c(c1)[C@H]1[C@H](CCN1S(=O)(=O)c1cccc(C)c1)[C@H](CO)N2,/,44,-35,/,/,/,/
C[C@H]1CN([C@@H](C)CO)S(=O)(=O)c2ccc(C#Cc3ccccn3)cc2O[C@@H]1CN(C)Cc1ccc(F)cc1,130*,-4,-29,96*,79,42*,85*
COc1ccc(NC(=O)N2CCCCN3[C@H](CO)[C@@H](c4ccc(C#Cc5ccccc5)cc4)[C@@H]3C2)cc1,112*,48,7,91,95,37*,104*
C[C@@H]1CN([C@@H](C)CO)C(=O)c2cc(NC(=O)Nc3cccc4ccccc34)ccc2O[C@@H](C)CCCCO[C@H]1CN(C)Cc1ccc(C(=O)O)cc1,11,4,45,/,/,/,/
CS(=O)(=O)N1CCCCN2[C@H](C1)[C@H](c1ccc(C3=CCCC3)cc1)[C@@H]2CO,?,1,24,60,26,19,9
COc1ccc(C#Cc2ccc([C@H]3[C@@H](CO)N4CCCCN(C(=O)Nc5ccc(F)cc5)C[C@@H]34)cc2)cc1,107*,-16,6,104*,104*,14,24
C[C@@H]1CCCCO[C@@H](CN(C)S(=O)(=O)c2cccs2)[C@@H](C)CN([C@@H](C)CO)C(=O)c2cc(NC(=O)Nc3ccc4c(c3)OCO4)ccc2O1,41,8,-67,/,/,/,/
Cc1noc(C)c1S(=O)(=O)Nc1ccc2c(c1)C(=O)N([C@H](C)CO)C[C@@H](C)[C@@H](CN(C)S(=O)(=O)c1cn(C)cn1)OCCCC[C@H](C)O2,13,10,3,/,/,/,/
Cc1ccc(S(=O)(=O)N2C[C@@H](O)COC[C@H]3O[C@H](CC(=O)NCc4ccc(Cl)c(Cl)c4)CC[C@@H]32)cc1,58,/,-3,/,/,/,/
CC(C)C#Cc1ccc2c(c1)O[C@@H](CN(C)Cc1ccncc1)[C@H](C)CN([C@H](C)CO)S2(=O)=O,119*,19,-71,106*,102*,63*,104*
CS(=O)(=O)Nc1ccc2c(c1)[C@H]1C[C@H](CC(=O)O)O[C@@H](CO)[C@H]1O2,/,-1,-13,/,/,/,/
Cc1ccccc1S(=O)(=O)N1CC[C@@H]2[C@H](CO)Nc3ccc(-c4cccc(F)c4)cc3[C@@H]21,105*,1,17,?,109*,27,104*
